Measurements taken from PubChem BioAssay AID488969 (Vanderbilt High Throughput Screening Facility, 2010).
The full ranking holds about 110,000 compounds; the median of “z-score” is about -0.1, and the highest 2% start at about 2. The sample holds the highest values, similar compounds and a random draw of the others, so the mix is not that of the screen. The source made the active and inactive calls.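 How the source made its calls: active means z-score in the third read window above 3 or below -3; inactive means the rest.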

Each compound was assayed against Metabotropic glutamate receptor 8 (Rattus norvegicus) (UniProt P70579) (assay: rat mGluR8 modulators via GIRK flux, primary screen, cell-based, thallium flux, HTS (AID 488969)). Conditions: HEK293 rat mGluR8, GIRK (G protein-gated inwardly rectifying potassium channel) thallium flux, FluoZin2; at 10 µM; stronger effect = higher value; submaximal glutamate (EC20) added with thallium.
Sequence of Metabotropic glutamate receptor 8 (Rattus norvegicus) (P70579 whole entry, looked up): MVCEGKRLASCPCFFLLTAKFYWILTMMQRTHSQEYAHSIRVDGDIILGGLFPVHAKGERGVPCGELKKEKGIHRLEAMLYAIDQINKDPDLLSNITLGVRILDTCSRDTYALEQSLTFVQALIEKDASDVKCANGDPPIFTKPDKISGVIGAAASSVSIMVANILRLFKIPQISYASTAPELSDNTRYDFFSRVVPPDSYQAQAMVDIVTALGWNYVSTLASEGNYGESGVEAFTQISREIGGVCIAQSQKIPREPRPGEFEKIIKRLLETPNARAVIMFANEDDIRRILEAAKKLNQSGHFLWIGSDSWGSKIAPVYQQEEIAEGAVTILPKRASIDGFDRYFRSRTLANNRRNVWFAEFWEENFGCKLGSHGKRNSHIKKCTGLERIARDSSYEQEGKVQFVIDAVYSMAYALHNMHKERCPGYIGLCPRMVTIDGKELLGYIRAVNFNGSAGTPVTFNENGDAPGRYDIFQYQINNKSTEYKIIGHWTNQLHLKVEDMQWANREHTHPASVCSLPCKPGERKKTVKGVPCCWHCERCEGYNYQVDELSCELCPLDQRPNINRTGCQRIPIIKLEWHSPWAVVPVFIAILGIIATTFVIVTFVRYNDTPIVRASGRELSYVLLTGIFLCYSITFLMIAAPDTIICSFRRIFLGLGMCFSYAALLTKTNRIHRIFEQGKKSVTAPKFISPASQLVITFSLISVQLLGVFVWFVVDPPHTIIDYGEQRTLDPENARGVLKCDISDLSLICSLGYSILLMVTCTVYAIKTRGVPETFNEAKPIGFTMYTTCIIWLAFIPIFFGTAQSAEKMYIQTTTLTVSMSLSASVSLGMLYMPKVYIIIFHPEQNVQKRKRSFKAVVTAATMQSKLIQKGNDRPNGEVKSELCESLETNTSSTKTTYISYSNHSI

Row | SMILES | z-score
1 | S=C(NCCN1CCOCC1)N/N=C/c1ccccc1 | 0.728
2 | COCCCNCC1C(Oc2ccc(Cl)cc2)C(=O)N1c1ccccc1C (configuration not stated) | 0.258
3 | O=C(Nc1cc(Cl)ccc1Oc1ccccc1)c1ccccc1F | 3.37 (active)
4 | CCOC(=O)CC(=O)CSc1nc2c(cc1C#N)CCC2 | 2.18
5 | COc1cccc(C(=O)N2N=C(c3cccc(OC)c3)CC2(O)C(F)(F)F)c1 (configuration not stated) | 0.00352
6 | CCOC(=O)C1=C(C)C2C3C(=O)N(c4ccccc4C)C(=O)C3C1(C)C1C(=O)N(c3ccccc3C)C(=O)C21 (configuration not stated) | -0.246
7 | CCc1ccc(/C=C\C(=O)N2CCc3ccccc3C2)cc1 | -0.105
8 | Oc1ccc(CNc2ccccc2)c2cccnc12 | 0.0879
9 | COc1ccc(Nc2ccc(S(=O)(=O)N3CCCCCC3)cc2[N+](=O)[O-])cc1 | 0.571
10 | Nc1ncnc(Nc2ccc(F)cc2)n1 | 0.0495
11 | C=CCn1c(SCC(=O)NCc2ccco2)nc2sc(C)c(C)c2c1=O | -0.948
12 | CCOC(=O)c1c(C)[nH]c(C(=O)COC(=O)CNC(=O)c2ccc(Cl)cc2Cl)c1C | -0.202
13 | Cc1ccc(S(=O)(=O)c2nc(C(C)(C)C)oc2N2CCOCC2)cc1 | -0.0758
14 | COC(=O)[C@H](C)NC(=O)Nc1cccc(C)c1 | -0.0554
15 | CC1C/C(=N/N=C2/NC(=O)CS2)CC(C)(C)C1 (configuration not stated) | -0.18
16 | Cn1c(=O)c2c(nc(NCCO)n2C)n(C)c1=O | 0.204
17 | COc1ccc(Cn2nnnc2C(c2ccc(F)cc2)N2CCN(C3CCCC3)CC2)cc1 (configuration not stated) | 3.92 (active)
18 | FC(F)(F)c1ccc(CSc2nccn2-c2ccccc2)cc1 | 0.167
19 | Cc1nn(-c2ccccc2)c(Cl)c1/C=N/NC(=O)C1COc2ccccc2O1 (configuration not stated) | -0.169
20 | CCOC(=O)CC(=O)CSc1nc2cc(C)ccc2cc1C | 0.9
21 | CCN(CC)CCCNC(=O)c1cc(-c2cccc(Cl)c2)on1 | 2.64
22 | O=C(CCn1cccc1)Nc1cc(F)ccc1F | -0.224
23 | CCCc1nc2oc3c(NCCN(C)C)ncnc3c2c2c1CCCC2 | 0.466

Row | SMILES | z-score
24 | CCCn1c(CCNC(=O)c2cccs2)nc2ccccc21 | -0.594
25 | CCOc1ccc2nc(/N=C/c3c(C)[nH]n(-c4ccccc4)c3=O)sc2c1 | 13.8 (active)
26 | O=C1CSC(=S)N1CC1CCCO1 (configuration not stated) | -0.08
27 | O=C(Nc1nnc(-c2ccc(Cl)cc2)o1)c1ccc(N2C(=O)CCC2=O)cc1 | 4.39 (active)
28 | O=C(Nc1ccc(CN2CCOCC2)cc1)c1cc2ccccc2o1 | 0.834
29 | CC1CCc2c(sc(NC(=O)COC(=O)c3ccccc3NCc3ccco3)c2C#N)C1 (configuration not stated) | -0.152
30 | O=C(Nc1nnc(-c2ccc(Cl)cc2)o1)c1nc2ccccc2s1 | 4.07 (active)
31 | CCC(CC)c1nnc(NC(=O)c2cc(-c3ccccc3)nc3ccccc23)s1 | -0.847
32 | Cc1ccc(NC(=O)NC2CCN(S(=O)(=O)c3ccc(F)cc3)CC2)cc1 | 0.564
33 | O=C(NNS(=O)(=O)c1cccc(Cl)c1Cl)c1cccc(S(=O)(=O)N2CCOCC2)c1 | -0.174
34 | COc1cc2nc(CN3C(=O)c4ccccc4C3=O)oc(=O)c2cc1OC | -0.733
35 | Cc1ccc(-n2[nH]c(C)c(C=Nc3ccc(S(=O)(=O)Nc4nccs4)cc3)c2=O)cc1 | -0.363
36 | CCCOc1cccc(C(=O)NC(=S)Nc2cccc(C(F)(F)F)c2)c1 | 3.57 (active)
37 | S=C(Nc1ccc(Oc2ccccc2)cc1)NC1CCCCCC1 | 0.425
38 | COC(=O)CSc1cnc2ccccc2n1 | 0.141
39 | Cc1ccccc1Cn1c(=N)n(CC(=O)c2ccc([N+](=O)[O-])cc2)c2ccccc21 | 0.33
40 | c1ccc(CCNc2ncnc3c2cnn3-c2ccccc2)cc1 | -1.25
41 | Cc1ccccc1C(=O)NNC(=O)c1ccc(F)cc1 | 0.0481
42 | Cc1ccc(Nc2nc(N)c([N+](=O)[O-])c(N3CCCC(C)C3)n2)cc1C (configuration not stated) | 2.26
43 | Cc1ccccc1NC(=O)COC(=O)CNC(=O)c1sc2ccccc2c1Cl | -1.08
44 | CCOC(=O)CN1NC2(CCC(C)CC2)NC1=S (configuration not stated) | -0.408
45 | O=C(Cn1cc(C(=O)c2cccs2)c2ccccc21)NC1CCCCC1 | -2.37
46 | O=C(NC1CCCCC1)N(C1=NCCCCC1)c1ccc(Br)cc1 | -0.204

Row | SMILES | z-score
47 | CCOc1ccc2nc(SCc3ccccc3C#N)sc2c1 | -0.141
48 | C[N+]1(CC2COC3(CCCCC3)O2)CCCC1 (configuration not stated) | -0.214
49 | BrC(/C=N/Nc1nc(N2CCOCC2)nc(N2CCOCC2)n1)=C/c1ccccc1 | -0.171
50 | O=C(CN1C(=O)CCS(=O)(=O)c2ccccc21)NCc1ccccc1 | 0.305
51 | CC(C)C1Cc2c(sc3[nH]c(=S)n(Cc4ccccc4)c(=O)c23)CO1 (configuration not stated) | 5.29 (active)
52 | CCCCn1nnc(NC(=O)c2ccc(-c3cccc(Cl)c3)o2)n1 | -0.581
53 | O=C(O)CSc1nnnn1-c1ccc2c(c1)OCCO2 | -0.0806
54 | Cc1[nH]c(=O)[nH]c(=O)c1/C=C/C(=O)OCC(C)C | 0.104
55 | Cc1cccc(C(=O)NCCc2nnc(SCC(=O)Nc3nc(C)cs3)n2C)c1 | 2.62
56 | O=C(c1cc(-c2ccc(Cl)cc2Cl)on1)N1CCOCC1 | -0.321
57 | CCN(CC)CC(O)COc1ccc2c(c1)c(C(C)=O)c(C)n2-c1ccccc1 (configuration not stated) | 2.25
58 | COc1ccc(NC(=O)Cc2coc3cc(C)c(C(C)C)cc23)cc1S(=O)(=O)N1CCOCC1 | -0.503
59 | COCc1nnc(NC(=O)c2cccs2)s1 | -0.0696
60 | CCc1nnc2sc(-c3cc(-c4ccccc4)nc4ccccc34)nn12 | -0.507
61 | O=C(CSc1ccccc1)NCCSCc1ccccc1 | -0.635
62 | C=CCNC(=S)NNC(=O)c1cccc(Br)c1 | -0.0521
63 | COc1ccc(NC(=O)CSc2nnc(Cc3cccn3C)n2-c2ccc(C)cc2)cc1OC | 2.03
64 | CC1(C)CC(=O)c2cnc(N3CCc4ccccc4C3)nc2C1 | 0.63
65 | CCOC(=O)C1=NN(C(C)=O)C2(CC(=O)N(c3cccc(C)c3)C2=O)C1 (configuration not stated) | -0.0266
66 | COC(=O)c1ccccc1NC(=S)NC(=O)c1ccc2ccccc2c1 | 0.231
67 | CCCCCCCCCCn1c2c(c(=N)c3c1CCC3)CCC2 | 0.554
68 | Cc1ccc(C(=O)Nc2ccc(S(=O)(=O)NCc3ccco3)cc2)cc1 | 0.0377
69 | CCCCn1nnc(NC(=O)COc2cc(C)ccc2C(C)C)n1 | 1.04

Row | SMILES | z-score
70 | Cc1ccc(CN2C(=O)CCSc3ccc(Cl)cc32)cc1 | -0.054
71 | O=C1CC(c2ccco2)Sc2nc3ccccc3n21 (configuration not stated) | 3.22 (active)
72 | COc1c(Cl)cc(Cl)cc1C(=O)Nc1ccc(NC(=O)c2cccs2)cc1 | 0.021
73 | CC1CCc2c(C(=O)Nc3ccc(OC(F)(F)F)cc3)csc2C1 (configuration not stated) | -0.225
74 | C1=C(CCNc2nnnn2-c2ccccc2)CCCC1 | -0.26
75 | CC1CCCN(S(=O)(=O)c2ccc(C(=O)Nc3nnc(-c4ccccc4Cl)o3)cc2)C1 (configuration not stated) | 3.98 (active)
76 | Cc1nc(NC(=S)NC(=O)c2ccccc2)sc1C(=O)N(C)C | -0.185
77 | Cc1ccc(NC(=O)COC(=O)C2CC3C=CC2C3)cc1S(=O)(=O)N1CCCCC1 (configuration not stated) | 2.02
78 | O=C(CSc1nnnn1C1CCCCC1)NCc1ccco1 | -0.228
79 | O=C(CN1CCOCC1)Nc1ccc(OCc2ccccc2)cc1 | 0.323
80 | Cc1ccc(CNc2oc(-c3ccco3)nc2C#N)cc1 | -0.32
81 | CC(=O)N(Cc1ccc(F)cc1)C1=C(NCCc2ccccc2)C(=O)c2ccccc2C1=O | 1.71e-05
82 | CCOc1ccc(C2c3c(oc4ccccc4c3=O)C(=O)N2CCCN2CCOCC2)cc1 (configuration not stated) | -0.851
83 | Cc1ccc(/C=N/NC(=O)c2cc3c(ccc4ccccc43)o2)cc1[N+](=O)[O-] | -0.185
84 | O=C(Nc1cc(Cl)ccc1N1CCCCC1)c1cccs1 | -0.311
85 | Cc1scc(-c2n[nH]c(=S)n2Cc2ccccc2)c1C | 0.854
86 | CCCNC1=C(N(C(C)=O)c2cccc(F)c2)C(=O)c2ccccc2C1=O | -1.55
87 | COc1ccccc1N(CC(=O)Nc1ccccc1C(=O)NC(C)C)S(C)(=O)=O | -0.955
88 | Cc1ccc(C(=O)Nc2cnc3ccccn3c2=O)cc1 | 4.27 (active)
89 | COc1ccc(C(C)=O)cc1COC(=O)Cc1n[nH]c(=O)c2ccccc12 | -0.504
90 | C=CCOc1cccc(/C=N/NC(=O)CN(c2cc(Cl)ccc2OC)S(=O)(=O)c2ccc(C)c([N+](=O)[O-])c2)c1 | -0.0532
91 | CCN(CC)C(=O)C1CC(=O)OC12CCCCC2 (configuration not stated) | -0.477
92 | Cn1c(C(=O)NCCCN2CCCCCC2)cc2c(=O)n(C)c3ccccc3c21 | 2.52

Row | SMILES | z-score
93 | CN(CC(=O)Nn1cnnc1)S(=O)(=O)c1ccc(Br)cc1 | 4.35 (active)
94 | CCCn1nnnc1NC(=O)c1cccs1 | 0.876
95 | O=C(NNC(=S)NC(=O)c1cccs1)c1ccc(NC(=O)c2ccccc2)cc1 | -0.0903
96 | CCCn1c(=N)n(CC(=O)c2ccco2)c2ccccc21 | -0.051
97 | O=C1c2ccccc2NC(c2ccco2)N1O (configuration not stated) | -0.422
98 | COc1cc(C(=S)N2CCCC2)cc(OC)c1O | 0.304
99 | Cc1cc(SC(C)C(=O)NCC(=O)Nc2ccc(F)c(F)c2F)nc2ccccc12 (configuration not stated) | -0.101
100 | CCn1c(O)c(N=NC2=NC(=O)CS2)c2cc(C)ccc21 | 2.24
101 | O=C(Nc1cccc(F)c1)NC1(C(=O)N2CCN3CCCC3C2)CCCCC1 (configuration not stated) | 0.517
102 | CCOC(=O)N1CCN(c2cc3nccnc3cc2F)CC1 | -0.142
103 | CC1CC(C)CN(CCCNC(=O)c2ccc3c(c2)NC(=O)C(N2CCCCC2)S3)C1 (configuration not stated) | 2.18
104 | O=C(CCC1COc2ccccc2O1)Nc1ccc(Cl)cn1 (configuration not stated) | -0.27
105 | Cc1ccc(NC(=O)COn2nnc3ccc(S(=O)(=O)N(C)C)cc32)cc1F | 3.29 (active)
106 | Cn1cccc1/C=N/n1c(-c2ccc(Cl)cc2)n[nH]c1=S | 1.03
107 | COc1ccc(C)cc1NC1=C(Cl)C(=O)N(C2CCCCC2)C1=O | -0.0567
108 | CC(C)C1Oc2ccccc2N(CC(=O)NCCCN2C(C)CCCC2C)C1=O (configuration not stated) | 0.132
109 | O=c1c2cccnc2[nH]c(=S)n1CCCN1CCN(c2ccc(F)cc2)CC1 | 0.723
110 | O=C(c1ccc(CS(=O)(=O)c2ccc(Br)cc2)o1)N1CCN(c2ncccn2)CC1 | 3.31 (active)
111 | Cc1ccc(N2C(N)=NC(N)=NC23CCCC3)c(C)c1 | 0.0847
112 | CCCn1c2c(c(O)c(C(=O)NCCCN(CC)CC)c1=O)CCCC2 | 0.585
